Screens as filed in PubChem BioAssay.
This is a sample that favours compounds with a hit; in the whole collection about 3.6% have one here.
TRHR agonist = activates the human TRH receptor. P34981. TRHR cells, calcium flux fluo-8, FDSS agonist mode. activation, % at 2 µM. 360,000 tested, 0.18% active. AID 493084; also: 0% is about no effect
Target sequence (P34981 whole entry, looked up): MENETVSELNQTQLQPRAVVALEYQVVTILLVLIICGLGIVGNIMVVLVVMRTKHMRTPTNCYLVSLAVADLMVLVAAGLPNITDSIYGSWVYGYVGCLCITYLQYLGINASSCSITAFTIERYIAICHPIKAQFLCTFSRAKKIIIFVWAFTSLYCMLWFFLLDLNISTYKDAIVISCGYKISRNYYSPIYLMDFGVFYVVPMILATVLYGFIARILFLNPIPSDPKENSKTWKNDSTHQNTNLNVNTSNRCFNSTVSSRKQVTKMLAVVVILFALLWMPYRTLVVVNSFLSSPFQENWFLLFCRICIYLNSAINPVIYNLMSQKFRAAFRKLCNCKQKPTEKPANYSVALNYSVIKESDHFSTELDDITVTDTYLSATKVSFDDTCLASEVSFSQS
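TRHR-expressing cells loaded with fluo-8 calcium dye; 23 nL library compound pin-transferred, kinetic FDSS fluorescence (Ex 480/Em 530) recorded about 180 s for agonist-induced calcium release, before a 10 nM TRH EC20 addition for potentiator mode.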
TRHR PAM = allosteric enhancers of human TRH receptor. 360,000 tested, 0.66% active. enhancement, % at 2 µM. TRHR cells, fluo-8 calcium fluorescence, EC20 TRH enhancement. P34981. AID 493056; in the data active = enhancement above about 30%; also: 0% is about no effect
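Enhancer read-out: after compound pinning and an initial kinetic agonist-mode read, an EC20 of TRH (10 nM final) was injected and fluo-8 calcium signal (Ex 480/Em 530) followed at 1 s/cycle for 100 cycles in TRHR-expressing cells.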
LDHA block = LDHA (human) enzyme inhibition; purified LDHA, NADH/diaphorase-resazurin fluorescence; stronger effect = lower value; 480,000 tested, 0.15% active; P00338; AID 1347041; activity change, % (values are at about 110 or 230 µM); in the data active = activity change below about -30%;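 also: plate controls were DMSO wells for no effect and wells without enzyme for full effect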
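Remaining NADH was detected by diaphorase (0.133 mg/mL) converting 37 µM resazurin to fluorescent resorufin, read at 0 and 20 minutes. The preceding 5-minute room-temperature reaction used 2 nM LDHA, 0.2 mM sodium pyruvate and 0.06 mM NADH at pH 7.4.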
D1 agonist = activates the human D1 dopamine receptor; P21728; HEK293 T-REx D1 cells, calcium flux, agonist mode; activation, % at 2 µM; 360,000 tested, 1% active; AID 504660; also: 0% is about no effect
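Inducible HEK293 T-REx D1 cells, force-coupled to calcium signalling, were plated at 4000 cells/well with tetracycline and held overnight at 30 C. After no-wash calcium dye loading, compound-evoked calcium rise over 180 s flagged agonists.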
D1 PAM = enhances dopamine response at the human D1 receptor; HEK293 TREx D1 cells, calcium flux, dopamine EC20 potentiation; potentiation, % at 10 µM; 360,000 tested, 0.036% active; AID 504651; in the data active = potentiation above about 30%; also: 0% is about no effect
D1 antagonist = antagonists of human D1 dopamine receptor; HEK293 TREx D1 cells, calcium flux, dopamine EC80; stronger effect = lower value; 360,000 tested, 3.2% active; AID 504652; activity change, negative = inhibition, % at 10 µM; P21728; in the data active = activity change below about -30%; also: % is scaled to controls: 0 for no effect and ±100 for the full control effect
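Tetracycline-induced HEK293 T-REx cells with force-coupled D1 receptor were loaded with a no-wash calcium dye. Compound was added after a 10 s baseline and read kinetically for 180 s; EC80 dopamine was then added and calcium flux followed another 180 s.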
An asterisk follows results filed as active; · = no result given; ! = not confirmed by another sample. Rule as the data show it, unless noted: active = activation above about 30%; inactive = the rest.

SMILES	TRHR agonist	TRHR PAM	LDHA block	D1 agonist	D1 PAM	D1 antagonist
C=CCn1c(CCc2ccccc2)nnc1SCC(N)=O	0	32*	-9	1	-6	-3
CC1=Nc2ccccc2/C1=C\c1nc(-c2ccc(C(F)(F)F)cc2)oc1O	25	-8	7	79*	-12	19
CCOC(=O)c1c(NC(=O)c2ccc(Br)cc2)sc2c1CCCC2	0	0	0	0	-6	10
O=C(NCc1nnc(-c2nc3ccccc3[nH]2)o1)C1CCCCC1	0	-6	-2	0	-3	0
CC(C)/C=C/C(=O)N1CCCC(N2CCN(c3ccccc3F)CC2)C1 (stereo unspecified)	-1	-5	4	1	-5	-46*
CCC(NC(=O)c1ccc(COC)cc1)c1ccccc1OC(F)F (stereo unspecified)	·	·	7	·	·	·
Clc1ccccc1CNCCCSc1nnnn1-c1ccccc1	0	-1	-11	31*	-1	1
Cc1ccc(OCc2cc(C(=O)N3CCN(C)C[C@@H]3c3ccccc3)no2)cc1C	1	-3	1	9	-2	-31*
COc1ccc(C(=O)N(C)CC2CCN(CCc3cccc(C(F)(F)F)c3)CC2)cc1C	-1	1	2	11	-2	-49*
C=CCOc1ccc(CN(C)C(=O)CNC(=O)c2ccc(-c3ccccc3)cc2)cc1	0	6	-9	35*	-6	-26
N#CC1=C(N)SC(N)=C(C#N)C1c1ccc(C(F)(F)F)cc1	2	3	·	-1	1	-2
Cc1ccc2nc(-c3ccc(C)o3)cc(C(=O)O)c2c1	·	·	17	·	·	·
O=C(NC1CC1)c1cccc(NS(=O)(=O)c2cc(F)cc(F)c2)c1	·	·	7	·	·	·
COc1ccc(OCC(O)CNC(C)c2ccccc2)cc1 (stereo unspecified)	2	7	-4	18	1	-4
COc1c(O)cc2oc(-c3ccc(O)cc3)cc(=O)c2c1O	-1	-2	1	2	-7	-21
CC(=O)c1ccc(N2CCN(S(=O)(=O)c3cc4[nH]c(=O)c(=O)[nH]c4cc3C)CC2)cc1	0	5	-30*!	0	1	7
Cc1ccc(S(=O)(=O)N(C)C)cc1NC(=O)COC(=O)c1ccc2ccccc2n1	0	6	-2	0	1	-55*
N#Cc1ccc(/C=N/Nc2c(Cl)cc(Cl)cc2Cl)cc1	·	·	11	·	·	·
O=C(CSc1ncc(-c2ccc(F)cc2)n1Cc1ccco1)Nc1nccs1	3	-6	-8	20	-4	6
Brc1ccc(CSc2ccc(-c3ccccn3)nn2)cc1	·	·	-31*	·	·	·
CN(CC(=O)Nc1ccc2[nH]c(=O)[nH]c2c1)Cc1ccccc1N1CCCCC1	·	·	2	·	·	·
CONC(=O)c1ccc(C(=O)OC)cc1	·	·	-10	·	·	·
COc1ccc(CCNC(=O)C(=O)NCC2OCCN2S(=O)(=O)c2ccc(Cl)cc2)cc1 (stereo unspecified)	0	2	-17	9	-11	-24
Cc1ccc(C)c(Cn2cnc3c(cnn3C(C)(C)C)c2=O)c1	0	-4	-1	41*	-5	6
COc1ccc(C(=O)C2CCN(CC(=O)Nc3ccc(OC)cc3OC)CC2)cc1	0	1	-6	0	-2	-17
SMILES	TRHR agonist	TRHR PAM	LDHA block	D1 agonist	D1 PAM	D1 antagonist
FC(F)(F)c1cccc(NC(=S)N2CCSC2c2ccc(Br)cc2)c1 (stereo unspecified)	·	·	-4	·	·	·
O=C(NCCc1ccccc1)/C(=C\c1ccc([N+](=O)[O-])cc1)NC(=O)c1ccco1	0	-9	-12	6	-3	-38*
CC(=O)c1cccc(NC(=O)C(c2ccccc2)n2cnc3c2c(=O)n(C)c(=O)n3C)c1 (stereo unspecified)	·	·	-12	·	·	·
COc1ccc(C2(c3ccc(OC)cc3)NC(=O)N(CC(=O)Nc3ccccc3C)C2=O)cc1	-1	36*	-10	0	-5	17
COc1cccc(NC(=S)N2CCN(Cc3ccccc3)CC2)c1	1	-2	-11	2	15	3
Cc1cccc(C)c1OCCCN	·	·	0	·	·	·
CC(C)c1ccc(OCc2ccc(C(=O)N(C)C)o2)cc1	0	0	-14	10	-3	-32*
Cc1cc(C(=O)N/N=C/c2ccccn2)n[nH]1	0	-1	4	1	-6	-48*
Cc1nc2ccc(-c3ccccc3)cc2o1	0	-7	-5	1	-3	-46*
Cc1cc(C)nc(NC(=O)/C=C/c2cccs2)c1	-1	0	-5	0	4	-12
O=C(COC(=O)Cc1ccc(Cl)cc1)NCc1cccs1	·	·	1	·	·	·
CN(C)c1ccc(/C=C(\C#N)C(=O)c2ccccc2)cc1	138*	29	-1	401*	22	-39*
Cn1cc(-c2cc3n(n2)CCC(=O)N3CCCC(=O)NCc2ccc(F)cc2)c2ccccc21	-1	-2	1	0	-3	-33*
COc1ccc(CNc2nc3ccccc3n2C)c(OC)c1	-1	-5	-8	12	-4	-40*
O=C(Nc1ccc(C(F)(F)F)cc1)c1nn(C2CCS(=O)(=O)C2)c2c1CCCC2 (stereo unspecified)	·	·	1	·	·	·
N#Cc1c(SCc2ccccc2)sc(C(=O)c2ccccc2)c1N	0	-21	-10	-1	-6	-49*
O=C(CSc1ncn[nH]1)Nc1ccccc1C(=O)O	0	-7	-12	0	0	8
O=c1[nH]c2ccc(-c3csc(NC4CC4)n3)cc2[nH]1	·	·	13	·	·	·
O=C(NNC(=S)NC(=O)C12CC3CC(CC(C3)C1)C2)c1ccncc1	36*	6	0	136*	-5	0
O=C(CCCCCCC(=O)c1ccccc1)c1ccccc1	0	-10	-3	2	-1	-32*
COC(=O)CN1CCCC1c1cccs1 (stereo unspecified)	·	·	0	·	·	·
